{"source": "PubChem BioAssay (NCATS)", "note": "Inconclusive results are not listed. Unmarked numbers belong to inactive results. Calls of active or inactive are those of the source. Calls follow the shape of the dose curve; as a rule, active = well fitted inhibition curve with a large enough effect; inconclusive = small, poorly fitted or top-dose-only effect; inactive = flat fitted curve, though single readings scatter. Potency is read from the fitted curve at half-maximal effect.", "data": [{"tested_on": "HB3", "assay": "qHTS profiling for inhibitors of Plasmodium falciparum proliferation (AID 504749); also: nearly all actives have a fitted effect of over 60% in size;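 as to activity, negative = inhibition: 0% = DMSO vehicle and full inhibition = artemisinin control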", "conditions": "P. falciparum in erythrocytes, SYBR Green DNA, 72 h; series mostly up to 28.7 µM; activity, negative = inhibition: at the top concentration", "in_short": "(§1)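 P. falciparum-infected erythrocytes (0.3% parasitemia, 2.5% hematocrit final) were exposed to compounds for 72 h at 37 C in 5% CO2, then lysed with SYBR Green buffer overnight at room temperature; parasite DNA fluorescence was normalized to artemisinin and DMSO controls.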", "values": [{"smiles": "COc1ccc2[nH]cc(CCNC(C)=O)c2c1", "activity, negative = inhibition": "-1.19%"}, {"smiles": "Clc1ccc2nsnc2c1NC1=NCCN1", "activity, negative = inhibition": "8.8%"}, {"smiles": "NC(=O)OCC(COC(N)=O)c1ccccc1", "activity, negative = inhibition": "3.84%"}, {"smiles": "Cc1cnc(C(=O)NCCc2ccc(S(=O)(=O)NC(=O)NC3CCCCC3)cc2)cn1", "activity, negative = inhibition": "12%"}, {"smiles": "CC(C)(Oc1ccc(C2CC2(Cl)Cl)cc1)C(=O)O", "note": "(configuration not stated)", "activity, negative = inhibition": "-1.69%"}, {"smiles": "CN(C)c1nc(N(C)C)nc(N(C)C)n1", "activity, negative = inhibition": "10.6% [at 12.8 µM]"}, {"smiles": "CC(=O)OCC(CCn1cnc2cnc(N)nc21)COC(C)=O", "activity, negative = inhibition": "1.95%"}, {"smiles": "N[C@@H](Cc1c[nH]c2ccc(O)cc12)C(=O)O", "activity, negative = inhibition": "12.6%"}, {"smiles": "CC[N+](CC)(CC)CCOc1cccc(OCC[N+](CC)(CC)CC)c1OCC[N+](CC)(CC)CC", "activity, negative = inhibition": "6.26%"}, {"smiles": "NCCCCCC(=O)O", "activity, negative = inhibition": "1.69% [at 12.8 µM]"}, {"smiles": "O=C1N(c2ccccc2)c2ccccc2C1(Cc1ccncc1)Cc1ccncc1", "activity, negative = inhibition": "-22.4%"}, {"smiles": "Cc1cc(C(C)(C)C)c(O)c(C)c1CC1=NCCN1", "activity, negative = inhibition": "8.59%"}, {"smiles": "Nc1nc2c(ncn2COC(CO)CO)c(=O)[nH]1", "activity, negative = inhibition": "-4.61% [at 12.8 µM]"}, {"smiles": "CN(C)C(=N)N=C(N)N", "activity, negative = inhibition": "-20.8% [at 12.8 µM]"}, {"smiles": "NC(=O)NO", "activity, negative = inhibition": "2.49%"}, {"smiles": "NC12CC3CC(CC(C3)C1)C2", "activity, negative = inhibition": "12.4%"}, {"smiles": "CC(C)(C)C(=O)Oc1ccc(S(=O)(=O)Nc2ccccc2C(=O)NCC(=O)O)cc1", "activity, negative = inhibition": "-6.88%"}, {"smiles": "Cc1ccc(-c2cc(C(F)(F)F)nn2-c2ccc(S(N)(=O)=O)cc2)cc1", "activity, negative = inhibition": "-21.6%"}, {"smiles": "NCCS(=O)(=O)O", "activity, negative = inhibition": "10.3%"}, {"smiles": "CCCNCC(O)COc1ccccc1C(=O)CCc1ccccc1", "note": "(configuration not stated)", "Potency": "2000 nM (active)"}, {"smiles": "O=C(c1ccc(F)cc1)C1CCN(CCn2c(=O)[nH]c3ccccc3c2=O)CC1", "activity, negative = inhibition": "7.09%"}, {"smiles": "Cn1cnc2c1c(=O)[nH]c(=O)n2C", "activity, negative = inhibition": "7.54%"}, {"smiles": "C[C@](N)(Cc1ccc(O)c(O)c1)C(=O)O", "activity, negative = inhibition": "-2.48%"}, {"smiles": "NCCc1cnc[nH]1", "activity, negative = inhibition": "17.5%"}, {"smiles": "Cn1ccc2cc3c(cc21)CCN3C(=O)Nc1cccnc1", "activity, negative = inhibition": "-25%"}]}, {"tested_on": "ICS", "assay": "qHTS profiling for inhibitors of Plasmodium falciparum proliferation (AID 504749)", "conditions": "P. falciparum in erythrocytes, SYBR Green DNA, 72 h; series mostly up to 28.7 µM; activity, negative = inhibition: at the top concentration", "in_short": "as §1", "values": [{"smiles": "COc1ccc2[nH]cc(CCNC(C)=O)c2c1", "activity, negative = inhibition": "2.55%"}, {"smiles": "Clc1ccc2nsnc2c1NC1=NCCN1", "activity, negative = inhibition": "-0.0536%"}, {"smiles": "NC(=O)OCC(COC(N)=O)c1ccccc1", "activity, negative = inhibition": "14.5%"}, {"smiles": "Cc1cnc(C(=O)NCCc2ccc(S(=O)(=O)NC(=O)NC3CCCCC3)cc2)cn1", "activity, negative = inhibition": "7.17%"}, {"smiles": "CC(C)(Oc1ccc(C2CC2(Cl)Cl)cc1)C(=O)O", "note": "(configuration not stated)", "activity, negative = inhibition": "4.36%"}, {"smiles": "CN(C)c1nc(N(C)C)nc(N(C)C)n1", "activity, negative = inhibition": "11.4% [at 12.8 µM]"}, {"smiles": "CC(=O)OCC(CCn1cnc2cnc(N)nc21)COC(C)=O", "activity, negative = inhibition": "14.5%"}, {"smiles": "N[C@@H](Cc1c[nH]c2ccc(O)cc12)C(=O)O", "activity, negative = inhibition": "0.653%"}, {"smiles": "O=c1c(O)c(-c2ccc(O)c(O)c2)oc2cc(O)cc(O)c12", "Potency": "7940 nM (active)"}, {"smiles": "CC[N+](CC)(CC)CCOc1cccc(OCC[N+](CC)(CC)CC)c1OCC[N+](CC)(CC)CC", "activity, negative = inhibition": "-3.82%"}, {"smiles": "NCCCCCC(=O)O", "activity, negative = inhibition": "-2.44% [at 12.8 µM]"}, {"smiles": "Cc1cc(C(C)(C)C)c(O)c(C)c1CC1=NCCN1", "activity, negative = inhibition": "-8.41%"}, {"smiles": "Nc1nc2c(ncn2COC(CO)CO)c(=O)[nH]1", "activity, negative = inhibition": "-0.415% [at 12.8 µM]"}, {"smiles": "CN(C)C(=N)N=C(N)N", "activity, negative = inhibition": "0.45% [at 12.8 µM]"}, {"smiles": "NC(=O)NO", "activity, negative = inhibition": "5.44%"}, {"smiles": "NC12CC3CC(CC(C3)C1)C2", "activity, negative = inhibition": "18.3%"}, {"smiles": "CC(C)(C)C(=O)Oc1ccc(S(=O)(=O)Nc2ccccc2C(=O)NCC(=O)O)cc1", "activity, negative = inhibition": "-13.9%"}, {"smiles": "NCCS(=O)(=O)O", "activity, negative = inhibition": "18.2%"}, {"smiles": "CCCNCC(O)COc1ccccc1C(=O)CCc1ccccc1", "note": "(configuration not stated)", "Potency": "251 nM (active)"}, {"smiles": "O=C(c1ccc(F)cc1)C1CCN(CCn2c(=O)[nH]c3ccccc3c2=O)CC1", "activity, negative = inhibition": "13.5%"}, {"smiles": "Cn1cnc2c1c(=O)[nH]c(=O)n2C", "activity, negative = inhibition": "7.7%"}, {"smiles": "C[C@](N)(Cc1ccc(O)c(O)c1)C(=O)O", "activity, negative = inhibition": "5.71%"}, {"smiles": "NCCc1cnc[nH]1", "activity, negative = inhibition": "0.647%"}]}, {"tested_on": "JCK", "assay": "qHTS profiling for inhibitors of Plasmodium falciparum proliferation (AID 504749)", "conditions": "P. falciparum in erythrocytes, SYBR Green DNA, 72 h; series mostly up to 28.7 µM; activity, negative = inhibition: at the top concentration", "in_short": "as §1", "values": [{"smiles": "COc1ccc2[nH]cc(CCNC(C)=O)c2c1", "activity, negative = inhibition": "-1.32%"}, {"smiles": "Clc1ccc2nsnc2c1NC1=NCCN1", "activity, negative = inhibition": "2.22%"}, {"smiles": "NC(=O)OCC(COC(N)=O)c1ccccc1", "activity, negative = inhibition": "7.9%"}, {"smiles": "Cc1cnc(C(=O)NCCc2ccc(S(=O)(=O)NC(=O)NC3CCCCC3)cc2)cn1", "activity, negative = inhibition": "10.8%"}, {"smiles": "CC(C)(Oc1ccc(C2CC2(Cl)Cl)cc1)C(=O)O", "note": "(configuration not stated)", "activity, negative = inhibition": "-18.1%"}, {"smiles": "CN(C)c1nc(N(C)C)nc(N(C)C)n1", "activity, negative = inhibition": "0.339% [at 12.8 µM]"}, {"smiles": "CC(=O)OCC(CCn1cnc2cnc(N)nc21)COC(C)=O", "activity, negative = inhibition": "-2.48%"}, {"smiles": "N[C@@H](Cc1c[nH]c2ccc(O)cc12)C(=O)O", "activity, negative = inhibition": "-10.5%"}, {"smiles": "O=c1c(O)c(-c2ccc(O)c(O)c2)oc2cc(O)cc(O)c12", "activity, negative = inhibition": "-10.4%"}, {"smiles": "CC[N+](CC)(CC)CCOc1cccc(OCC[N+](CC)(CC)CC)c1OCC[N+](CC)(CC)CC", "activity, negative = inhibition": "12.5%"}, {"smiles": "NCCCCCC(=O)O", "activity, negative = inhibition": "4.13% [at 12.8 µM]"}, {"smiles": "O=C1N(c2ccccc2)c2ccccc2C1(Cc1ccncc1)Cc1ccncc1", "activity, negative = inhibition": "-0.973%"}, {"smiles": "Cc1cc(C(C)(C)C)c(O)c(C)c1CC1=NCCN1", "activity, negative = inhibition": "-26.8%"}, {"smiles": "Nc1nc2c(ncn2COC(CO)CO)c(=O)[nH]1", "activity, negative = inhibition": "13.6% [at 12.8 µM]"}, {"smiles": "CN(C)C(=N)N=C(N)N", "activity, negative = inhibition": "1.89% [at 12.8 µM]"}, {"smiles": "NC(=O)NO", "activity, negative = inhibition": "-1.91%"}, {"smiles": "CC(C)(C)C(=O)Oc1ccc(S(=O)(=O)Nc2ccccc2C(=O)NCC(=O)O)cc1", "activity, negative = inhibition": "3.2%"}, {"smiles": "Cc1ccc(-c2cc(C(F)(F)F)nn2-c2ccc(S(N)(=O)=O)cc2)cc1", "activity, negative = inhibition": "3.22%"}, {"smiles": "NCCS(=O)(=O)O", "activity, negative = inhibition": "9.7%"}, {"smiles": "CCCNCC(O)COc1ccccc1C(=O)CCc1ccccc1", "note": "(configuration not stated)", "Potency": "3550 nM (active)"}, {"smiles": "O=C(c1ccc(F)cc1)C1CCN(CCn2c(=O)[nH]c3ccccc3c2=O)CC1", "activity, negative = inhibition": "1.23%"}, {"smiles": "Cn1cnc2c1c(=O)[nH]c(=O)n2C", "activity, negative = inhibition": "9.08%"}, {"smiles": "C[C@](N)(Cc1ccc(O)c(O)c1)C(=O)O", "activity, negative = inhibition": "-17.8%"}, {"smiles": "NCCc1cnc[nH]1", "activity, negative = inhibition": "8.22%"}]}]}
